Experimental data published in PubChem BioAssay AID1159580 (chemical genetic matrix, 2015).
In all, about 5,500 compounds went through this assay and about 2,000 (36%) were called active. Inconclusive results (about 18%) are left out. Cut-off read from the data, not from the text of the source: active = normalized growth mostly below about 0.91 (no sharp cut-off); inconclusive = no clear call, values can overlap the other calls; inactive = mostly above about 0.92. This is one part of the list.

Assay: chemical genetic growth profiling, strain panel (AID 1159580);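 note: tested at 20 µM; growth read once vehicle control cultures reached saturation at 30 °C; 1 = growth at the plate median or of vehicle wells; lower values mean less growth of the strain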
Settings: growth OD

Measured: normalized growth

Cc1ccsc1/C=C/C1=NCCCN1C
inactive: S. cerevisiae deletion strains, locus YJR075W, strain HOC1, hits give low values 0.991 | S. cerevisiae deletion strains, locus YKL009W, strain mrt4, hits give low values 0.982 | S. cerevisiae deletion strains, locus YKL068W, hits give low values 0.967 | S. cerevisiae deletion strains, locus YKL085W, strain MDH1 (second series), hits give low values 0.979 | S. cerevisiae deletion strains, locus YKL085W, strain MDH1, hits give low values 0.979 | S. cerevisiae deletion strains, locus YKL160W, strain elf1, hits give low values 0.999 | S. cerevisiae deletion strains, locus YKL190W, strain CNB1, hits give low values 1.02 | S. cerevisiae deletion strains, locus YKR001C, strain vps1, hits give low values 0.944 | S. cerevisiae deletion strains, locus YKR026C, strain gcn3, hits give low values 0.994 | S. cerevisiae deletion strains, locus YKR091W, strain srl3, hits give low values 0.994 | S. cerevisiae deletion strains, locus YLL001W, strain dnm1, hits give low values 0.979 | S. cerevisiae deletion strains, locus YLL026W, hits give low values 0.99 | S. cerevisiae deletion strains, locus YLL041C, strain sdh2, hits give low values 0.988 | S. cerevisiae deletion strains, locus YLR027C, strain aat2, hits give low values 0.998 | S. cerevisiae deletion strains, locus YLR039C, strain RIC1, hits give low values 0.947 | S. cerevisiae deletion strains, locus YLR058C, strain SHM2, hits give low values 1.01 | S. cerevisiae deletion strains, locus YLR102C, strain apc9, hits give low values 0.984 | S. cerevisiae deletion strains, locus YLR113W, strain HOG1, hits give low values 0.963 | S. cerevisiae deletion strains, locus YLR221C, strain rsa3, hits give low values 0.983 | S. cerevisiae deletion strains, locus YLR258W, strain gsy2, hits give low values 0.988 | S. cerevisiae deletion strains, locus YLR262C, strain YPT6 (second series), hits give low values 0.97 | S. cerevisiae deletion strains, locus YLR262C, strain YPT6, hits give low values 0.946 | S. cerevisiae deletion strains, locus YLR268W, strain sec22, hits give low values 0.93 | S. cerevisiae deletion strains, locus YLR320W, strain mms22, hits give low values 0.991 | S. cerevisiae deletion strains, locus YLR330W, strain CHS5, hits give low values 1 | S. cerevisiae deletion strains, locus YLR342W, strain FKS1 (second series), hits give low values 1.08 | S. cerevisiae deletion strains, locus YLR342W, strain FKS1, hits give low values 1 | S. cerevisiae deletion strains, locus YLR357W, strain rsc2, hits give low values 0.967 | S. cerevisiae deletion strains, locus YLR370C, strain arc18, hits give low values 0.977 | S. cerevisiae deletion strains, locus YLR371W, strain rom2, hits give low values 0.973 | S. cerevisiae deletion strains, locus YLR384C, strain iki3, hits give low values 0.99 | S. cerevisiae deletion strains, locus YLR418C, strain cdc73, hits give low values 0.956 | S. cerevisiae deletion strains, locus YML016C, strain PPZ1, hits give low values 1.01 | S. cerevisiae deletion strains, locus YML032C, strain rad52, hits give low values 0.958 | S. cerevisiae deletion strains, locus YML120C, strain ndi1, hits give low values 0.991 | S. cerevisiae deletion strains, locus YML124C, strain tub3, hits give low values 0.991 | S. cerevisiae deletion strains, locus YMR058W, strain fet3, hits give low values 0.987 | S. cerevisiae deletion strains, locus YMR078C, strain ctf18, hits give low values 0.975 | S. cerevisiae deletion strains, locus YMR125W, strain sto1, hits give low values 0.994 | S. cerevisiae deletion strains, locus YMR129W, hits give low values 0.99 | S. cerevisiae deletion strains, locus YMR205C, strain PFK2, hits give low values 0.987 | S. cerevisiae deletion strains, locus YMR223W, strain ubp8, hits give low values 1.02 | S. cerevisiae deletion strains, locus YMR231W, strain pep5, hits give low values 0.987 | S. cerevisiae deletion strains, locus YMR263W, strain SAP30, hits give low values 0.994 | S. cerevisiae deletion strains, locus YMR307W, strain GAS1, hits give low values 1.07 | S. cerevisiae deletion strains, locus YNL067W, strain RPL9B, hits give low values 0.98 | S. cerevisiae deletion strains, locus YNL071W, strain lat1, hits give low values 0.988 | S. cerevisiae deletion strains, locus YNL128W, strain TEP1, hits give low values 1 | S. cerevisiae deletion strains, locus YNL153C, strain GIM3, hits give low values 1 | S. cerevisiae deletion strains, locus YNL183C, strain NPR1, hits give low values 0.952 | S. cerevisiae deletion strains, locus YNL209W, strain ssb2, hits give low values 0.984 | S. cerevisiae deletion strains, locus YNL233W, strain BNI4, hits give low values 1.01 | S. cerevisiae deletion strains, locus YNL248C, strain rpa49, hits give low values 0.997 | S. cerevisiae deletion strains, locus YNL250W, strain rad50, hits give low values 0.997 | S. cerevisiae deletion strains, locus YNL271C, strain bni1, hits give low values 0.976 | S. cerevisiae deletion strains, locus YNL298W, strain CLA4, hits give low values 0.974 | S. cerevisiae deletion strains, locus YNL307C, strain MCK1, hits give low values 0.976 | S. cerevisiae deletion strains, locus YNL322C, strain KRE1 (second series), hits give low values 0.987 | S. cerevisiae deletion strains, locus YNL322C, strain KRE1, hits give low values 1 | S. cerevisiae deletion strains, locus YNR049C, strain mso1, hits give low values 0.987 | S. cerevisiae deletion strains, locus YNR052C, strain pop2, hits give low values 0.976 | S. cerevisiae deletion strains, locus YOL006C, strain TOP1, hits give low values 0.921 | S. cerevisiae deletion strains, locus YOL012C, strain htz1 1.13 | S. cerevisiae deletion strains, locus YOL147C, strain pex11, hits give low values 0.992 | S. cerevisiae deletion strains, locus YOR001W, strain rrp6, hits give low values 1.01 | S. cerevisiae deletion strains, locus YOR061W, strain CKA2, hits give low values 1.01 | S. cerevisiae deletion strains, locus YOR069W, strain VPS5, hits give low values 1.01 | S. cerevisiae deletion strains, locus YOR070C, strain gyp1, hits give low values 0.983 | S. cerevisiae deletion strains, locus YOR080W, strain dia2, hits give low values 0.989 | S. cerevisiae deletion strains, locus YOR083W, strain WHI5, hits give low values 0.998 | S. cerevisiae deletion strains, locus YOR106W, strain vam3, hits give low values 0.994 | S. cerevisiae deletion strains, locus YOR136W, strain idh2, hits give low values 0.972 | S. cerevisiae deletion strains, locus YOR144C, strain elg1, hits give low values 0.977 | S. cerevisiae deletion strains, locus YOR184W, strain ser1, hits give low values 0.94 | S. cerevisiae deletion strains, locus YOR231W, strain MKK1, hits give low values 0.979 | S. cerevisiae deletion strains, locus YOR265W, strain rbl2, hits give low values 1.01 | S. cerevisiae deletion strains, locus YOR270C, strain vph1, hits give low values 1.01 | S. cerevisiae deletion strains, locus YOR290C, strain snf2, hits give low values 1 | S. cerevisiae deletion strains, locus YOR316C, strain cot1, hits give low values 0.956 | S. cerevisiae deletion strains, locus YPL051W, strain arl3, hits give low values 0.993 | S. cerevisiae deletion strains, locus YPL055C, strain LGE1, hits give low values 0.954 | S. cerevisiae deletion strains, locus YPL078C, strain atp4, hits give low values 0.992 | S. cerevisiae deletion strains, locus YPL106C, strain sse1, hits give low values 0.996 | S. cerevisiae deletion strains, locus YPL240C, strain hsp82, hits give low values 0.988 | S. cerevisiae deletion strains, locus YPL241C, strain CIN2, hits give low values 1.01 | S. cerevisiae deletion strains, locus YPL256C, strain CLN2, hits give low values 0.939 | S. cerevisiae deletion strains, locus YPR119W, strain clb2, hits give low values 0.981 | S. cerevisiae deletion strains, locus YPR141C, strain kar3, hits give low values 0.979 | S. cerevisiae deletion strains, locus YPR163C, strain tif3, hits give low values 0.983 | S. cerevisiae deletion strains, locus YPR167C, strain met16, hits give low values 0.97 | S. cerevisiae deletion strains, strain wtn01, hits give low values 0.949 | S. cerevisiae strains, strain wild type, hits give low values 1.01
